Experimental data published in PubChem BioAssay (EPA / NIEHS).
Results filed as inconclusive are left out. More than one record can exist for a structure, and the calls need not agree. Activity calls are given as the source filed them. The calls were made as follows, unless noted: active = hit-call score of the fitted dose curve at least 0.9, where 1 is the maximum; inactive = score below 0.9.

Key:
[1] = read-out: Interleukin-8 (IL8), CXCL8 (gene 3576); assay: BSK_3C_IL8: BioMAP Diversity Plus: 3C Assay for Interleukin-8 (IL8) Biomarker Activity (AID 2283020); settings: primary human endothelial cells (HUVEC); actives raise or lower the signal
How it was run: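 Primary human umbilical vein endothelial cells (3C system) were exposed to test chemical for 24 h, then IL-8 was quantified by ELISA. Responses were fitted bidirectionally against DMSO vehicle as baseline.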

[2] = read-out: Monokine induced gamma interferon (MIG), CXCL9 (gene 4283); assay: BSK_3C_MIG: BioMAP Diversity Plus: 3C Assay for Monokine induced gamma interferon (MIG) Biomarker Activity (AID 2283021); settings: primary human endothelial cells (HUVEC); actives raise or lower the signal
How it was run: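 Primary human umbilical vein endothelial cells in the 3C system were exposed to chemical for 24 h, after which MIG was quantified by ELISA. Activity was fitted bidirectionally against DMSO as negative control and baseline.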

[3] = BSK_3C_SRB: Viability Assessment in the BioMAP Diversity Plus: 3C Assay (AID 2283023); settings: primary human endothelial cells (HUVEC);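 also: fitted both ways against DMSO so a hit may be signal rise or drop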
How it was run: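 Human umbilical vein endothelial cells in the 3C system, treated 24 h. Total protein measured by 0.1% sulforhodamine B staining after 10% TCA fixation, read at 560 nm; bidirectional fit versus DMSO.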

[4] = read-out: Matrix Metallopeptidase 1 (MMP1), MMP1 (gene 4312); assay: BSK_BE3C_MMP1: BioMAP Diversity Plus: BE3C Assay for Matrix Metallopeptidase 1 (MMP1) Biomarker Activity (AID 2283024); settings: primary human bronchial epithelial cells; actives raise or lower the signal
How it was run: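 Primary human bronchial epithelial cells were dosed with test chemicals, and MMP1 levels were measured by ELISA 24 h later. Data were fitted bidirectionally against DMSO as the negative control and activity baseline.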

[5] = read-out: Pselectin, SELP (gene 6403); assay: BSK_4H_Pselectin: BioMAP Diversity Plus: 4H Assay for Pselectin Biomarker Activity (AID 2283026); settings: primary human endothelial cells (HUVEC); actives raise or lower the signal
How it was run: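 Primary human umbilical vein endothelial cells were exposed to test chemical for 24 h, then cell-surface P-selectin was quantified by ELISA. Activity was fitted bidirectionally against DMSO as negative control and baseline.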

[6] = BSK_4H_SRB: Viability Assessment in the BioMAP Diversity Plus: 4H Assay (AID 2283027); settings: primary human endothelial cells (HUVEC);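 also: cells exposed to compound for 24 h before staining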;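 as to AC50: curves fitted both ways versus DMSO so AC50 may be loss or gain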
How it was run: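 Human umbilical vein endothelial cells were dosed with chemical and, after 24 h, fixed with 10% TCA, stained with 0.1% sulforhodamine B, and read at 560 nm to give total protein as a cytotoxicity measure. Bidirectional fitting relative to DMSO control.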

[7] = BSK_BE3C_SRB: Viability Assessment in the BioMAP Diversity Plus: BE3C Assay (AID 2283028); settings: primary human bronchial epithelial cells;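 as to AC50: fitted both ways so AC50 may mark signal gain or loss versus DMSO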
How it was run: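 Human bronchial epithelial primary cells in confluent culture, 24 h after chemical dosing; total protein by 0.1% SRB staining after 10% TCA fixation, read at 560 nm. Bidirectional fitting versus DMSO baseline.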

[8] = read-out: Thrombomodulin, THBD (gene 7056); assay: BSK_3C_Thrombomodulin: BioMAP Diversity Plus: 3C Assay for Thrombomodulin Biomarker Activity (AID 2283029); settings: primary human endothelial cells (HUVEC); actives raise or lower the signal
How it was run: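 Primary human umbilical vein endothelial cells (3C system) were exposed to chemical for 24 h, then thrombomodulin levels were measured by ELISA. Activity was fitted bidirectionally against the DMSO negative control as baseline.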

[9] = read-out: Urokinase-type plasminogen activator receptor (uPAR), PLAUR (gene 5329); assay: BSK_4H_uPAR: BioMAP Diversity Plus: 4H Assay for Urokinase-type plasminogen activator receptor (uPAR) Biomarker Activity (AID 2283030); settings: primary human endothelial cells (HUVEC); actives raise or lower the signal
How it was run: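 Human umbilical vein endothelial cells in the 4H system, 24 h after chemical dosing. Cell-surface uPAR measured by ELISA, fitted in both directions versus DMSO; cytotoxicity checked by SRB total protein in parallel cultures.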

[10] = read-out: Vascular endothelial growth factor receptor 2 (Homo sapiens) (UniProt P35968); assay: BSK_4H_VEGFRII: BioMAP Diversity Plus: 4H Assay for Vascular endothelial growth factor receptor 2 (VEGFR2) Biomarker Activity (AID 2283031); settings: primary human endothelial cells (HUVEC); actives raise or lower the signal;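 as to AC50: cell-surface VEGFR2 protein level quantified by ELISA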
How it was run: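 Primary human umbilical vein endothelial cells (4H system), 24 h exposure; cell-surface VEGFR2 measured by ELISA. Bidirectional fitting versus DMSO; cytotoxicity checked in parallel by SRB total-protein staining.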

[11] = read-out: Human Leukocyte Antigen - DR isotype (HLADR), HLA-DRA (gene 3122); assay: BSK_BE3C_HLADR: BioMAP Diversity Plus: BE3C Assay for Human Leukocyte Antigen - DR isotype (HLADR) Biomarker Activity (AID 2283032); settings: primary human bronchial epithelial cells; actives raise or lower the signal
How it was run: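 Human primary bronchial epithelial cells in the BE3C system were exposed to chemicals for 24 h, after which HLA-DR levels were quantified by ELISA. Activity was fitted bidirectionally, gain or loss of signal, against DMSO as negative control and baseline.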

[12] = read-out: Vascular cell adhesion molecule 1 (VCAM1), VCAM1 (gene 7412); assay: BSK_4H_VCAM1: BioMAP Diversity Plus: 4H Assay for Vascular cell adhesion molecule 1 (VCAM1) Biomarker Activity (AID 2283033); settings: primary human endothelial cells (HUVEC); actives raise or lower the signal
How it was run: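 Primary human umbilical vein endothelial cells were exposed to chemicals for 24 h, after which VCAM-1 was quantified by ELISA. Responses were fitted bidirectionally against DMSO as negative control and activity baseline.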

[13] = read-out: Interferon-gamma inducible Protein 10 (IP10), CXCL10 (gene 3627); assay: BSK_BE3C_IP10: BioMAP Diversity Plus: BE3C Assay for Interferon-gamma inducible Protein 10 (IP10) Biomarker Activity (AID 2283034); settings: primary human bronchial epithelial cells; actives raise or lower the signal
How it was run: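 Human primary bronchial epithelial cells were exposed to chemicals for 24 hours, after which IP-10 levels were measured by ELISA. Data were fitted bidirectionally against DMSO, which served as the negative control and activity baseline.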

[14] = read-out: Monokine induced gamma interferon (MIG), CXCL9 (gene 4283); assay: BSK_BE3C_MIG: BioMAP Diversity Plus: BE3C Assay for Monokine induced gamma interferon (MIG) Biomarker Activity (AID 2283035); settings: primary human bronchial epithelial cells; actives raise or lower the signal
How it was run: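 ELISA read-out of MIG in human lung bronchial epithelial primary cultures, 24 h post-dosing. Bidirectional curve fit vs DMSO baseline.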

[15] = read-out: Transforming growth factor beta 1 (TGFb1), TGFB1 (gene 7040); assay: BSK_BE3C_TGFb1: BioMAP Diversity Plus: BE3C Assay for Transforming growth factor beta 1 (TGFb1) Biomarker Activity (AID 2283036); settings: primary human bronchial epithelial cells; actives raise or lower the signal
How it was run: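 Human primary bronchial epithelial cells (BE3C system) were dosed with chemical and TGF-b1 levels measured by ELISA at 24 h. Activity was fitted bidirectionally relative to DMSO negative control as baseline.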

[16] = read-out: Plasminogen activator inhibitor-1 (PAI1), SERPINE1 (gene 5054); assay: BSK_BE3C_PAI1: BioMAP Diversity Plus: BE3C Assay for Plasminogen activator inhibitor-1 (PAI1) Biomarker Activity (AID 2283037); settings: primary human bronchial epithelial cells; actives raise or lower the signal
How it was run: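 Human primary bronchial epithelial cells were exposed to chemical for 24 h, then PAI-1 was quantified by ELISA. Activity was fitted bidirectionally relative to the DMSO negative control baseline.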

[17] = read-out: urokinase plasminogen activator (uPA), PLAU (gene 5328); assay: BSK_BE3C_uPA: BioMAP Diversity Plus: BE3C Assay for urokinase plasminogen activator (uPA) Biomarker Activity (AID 2283038); settings: primary human bronchial epithelial cells; actives raise or lower the signal
How it was run: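 Primary human bronchial epithelial cells, uPA measured by ELISA 24 h after dosing. Bidirectional change relative to DMSO; cytotoxicity checked in parallel cultures by sulforhodamine B total-protein staining.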

[18] = molecular target: human Vitamin D Receptor (VDR), VDR (gene 7421) (UniProt P11473); assay: ATG_VDR_TRANS: Attagene TRANS-FACTORIAL HepG2 Assay for human Vitamin D Receptor (VDR) (AID 2283022; active = hit-call score of the fitted dose curve at least 0.9, where 1 is the maximum)
How it was run: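 HepG2 cells were transiently transfected with GAL4-UAS reporter units and a chimeric VDR-Gal4 construct, then dosed for 24 hours. Reporter mRNA was quantified by RT-PCR, fluorescent labeling, HpaI digestion and capillary electrophoresis; gain of signal analysed vs DMSO.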

[19] = read-out: Urokinase-type plasminogen activator receptor (uPAR), PLAUR (gene 5329); assay: BSK_BE3C_uPAR: BioMAP Diversity Plus: BE3C Assay for Urokinase-type plasminogen activator receptor (uPAR) Biomarker Activity (AID 2283039); settings: primary human bronchial epithelial cells; actives raise or lower the signal;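 also: cells exposed to compound for one day before measurement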
How it was run: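 Primary human bronchial epithelial cells were dosed with chemical and harvested 24 h later; uPAR was quantified by ELISA. Activity was fitted bidirectionally against DMSO as negative control and baseline.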

[20] = BSK_3C_Vis: BioMAP Diversity Plus: 3C Assay for Morphology Visualization (AID 2283025); settings: primary human endothelial cells (HUVEC);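 also: fitted both ways so gain or loss versus DMSO counts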
How it was run: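 Human umbilical vein endothelial cells in the 3C system were imaged by light microscopy 24 h after chemical dosing to record cell morphology. Activity was fitted bidirectionally against DMSO as negative control and baseline; the endpoint serves as a background control.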

Measured: AC50

Sequence of human Vitamin D Receptor (VDR), VDR (gene 7421) (P11473 whole entry, looked up, the tested form may be a part): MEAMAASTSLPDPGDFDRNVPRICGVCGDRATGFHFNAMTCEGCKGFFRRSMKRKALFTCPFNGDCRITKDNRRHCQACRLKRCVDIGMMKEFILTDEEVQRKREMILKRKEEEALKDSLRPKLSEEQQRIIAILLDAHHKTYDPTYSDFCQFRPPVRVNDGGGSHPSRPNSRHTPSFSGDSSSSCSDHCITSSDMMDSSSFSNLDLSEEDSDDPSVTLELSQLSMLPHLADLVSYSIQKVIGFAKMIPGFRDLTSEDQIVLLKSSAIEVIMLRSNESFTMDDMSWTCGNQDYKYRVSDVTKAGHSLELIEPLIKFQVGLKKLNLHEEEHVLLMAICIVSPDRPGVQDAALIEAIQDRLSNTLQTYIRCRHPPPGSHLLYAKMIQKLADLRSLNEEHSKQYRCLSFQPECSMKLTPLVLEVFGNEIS

OCCNCCO
not listed: [18] | [19] | [20]
inactive: all other assays above

OCCOCCOCCO
not listed: [1] | [19] | [20]
inactive: all other assays above

CC1(C)C(=O)N(Cl)C(=O)N1Cl
not listed: [12] | [18] | [19] | [20]
inactive: all other assays above

FC(F)C(F)(F)COCC1CO1 (centres undefined)
active: [11] 45.8 µM
inactive: [2] | [18] | [3] | [4] | [5] | [6] | [7] | [8] | [9] | [10] | [11] | [13] | [14] | [16] | [17]

O=S1(=O)CCCO1
not listed: [12] | [18] | [20]
inactive: all other assays above

Cc1ccc(S(=O)(=O)NC(=O)NN2CCCCCC2)cc1
not listed: [1]
inactive: all other assays above

O=S(=O)(O)CCC(F)(F)C(F)(F)C(F)(F)C(F)(F)C(F)(F)C(F)(F)F
inactive: [2] | [18] | [3] | [4] | [5] | [6] | [7] | [8] | [9] | [10] | [11] | [12] | [14] | [16] | [17] | [19]
active: [4] 45.5 µM

OCc1ccccc1
not listed: [13] | [18] | [19]
inactive: all other assays above

O=C1CN(N=Cc2ccc([N+](=O)[O-])o2)C(=O)N1
not listed: [1] | [12]
inactive: all other assays above

COCc1nnc(-c2ccc[n+]([O-])c2)n1-c1c(Cl)c(Cl)cc2[nH]c(=O)c(=O)[nH]c12
not listed: [13] | [18] | [20]
inactive: all other assays above

CCN(CC)C(=S)SSC(=S)N(CC)CC
inactive: [18]
active: [1] 31.2 µM | [3] 27.8 µM | [4] 25.5 µM | [20] 39.8 µM | [5] 20 µM | [6] 31.7 µM | [7] 34.6 µM | [9] 26.4 µM | [10] 26.8 µM | [11] 8.96 µM | [12] 32.4 µM | [13] 25.5 µM | [14] 32.3 µM | [15] 17.9 µM | [16] 27.9 µM | [17] 18.7 µM

CCn1nc(C)c2c1C(=O)NCC(c1ccc(O)cc1)=N2
not listed: [12] | [18] | [20]
inactive: all other assays above

O=C(Cl)C(F)(F)C(F)(F)C(F)(F)C(=O)Cl
inactive: [2] | [18] | [3] | [4] | [5] | [6] | [7] | [8] | [9] | [10] | [11] | [12] | [13] | [14] | [16] | [17]
active: [16] 12.2 µM

CCOc1ccc2[nH]cc(C(=O)NCc3ccccc3)c(=O)c2n1
not listed: [1]
inactive: all other assays above

CCCCCOC(C)=O
not listed: [1] | [20]
inactive: all other assays above
